The target in test [1] is RAC-alpha serine/threonine-protein kinase (Homo sapiens) (UniProt P31749). The conditions noted are these: at 0.1 µM.
Test [2] shares this target. The conditions noted are these: at 1 µM.
Test [3] addresses RAC-beta serine/threonine-protein kinase (Homo sapiens) (UniProt P31751). The conditions noted are these: at 0.1 µM.
Test [4] has the same target. The conditions noted are these: at 1 µM.
The target of test [5] is RAC-gamma serine/threonine-protein kinase (Homo sapiens) (UniProt Q9Y243). The conditions noted are these: at 0.1 µM.
The target is the same in test [6]. The conditions noted are these: at 1 µM.
The target of test [7] is G protein-coupled receptor kinase 6 (Homo sapiens) (UniProt P43250). The conditions noted are these: at 0.1 µM.
Test [8] has the same target. The conditions noted are these: at 1 µM.
The target in test [9] is T1, Rhodopsin kinase GRK7 (Homo sapiens) (UniProt Q8WTQ7).
T1 sequence (whole entry): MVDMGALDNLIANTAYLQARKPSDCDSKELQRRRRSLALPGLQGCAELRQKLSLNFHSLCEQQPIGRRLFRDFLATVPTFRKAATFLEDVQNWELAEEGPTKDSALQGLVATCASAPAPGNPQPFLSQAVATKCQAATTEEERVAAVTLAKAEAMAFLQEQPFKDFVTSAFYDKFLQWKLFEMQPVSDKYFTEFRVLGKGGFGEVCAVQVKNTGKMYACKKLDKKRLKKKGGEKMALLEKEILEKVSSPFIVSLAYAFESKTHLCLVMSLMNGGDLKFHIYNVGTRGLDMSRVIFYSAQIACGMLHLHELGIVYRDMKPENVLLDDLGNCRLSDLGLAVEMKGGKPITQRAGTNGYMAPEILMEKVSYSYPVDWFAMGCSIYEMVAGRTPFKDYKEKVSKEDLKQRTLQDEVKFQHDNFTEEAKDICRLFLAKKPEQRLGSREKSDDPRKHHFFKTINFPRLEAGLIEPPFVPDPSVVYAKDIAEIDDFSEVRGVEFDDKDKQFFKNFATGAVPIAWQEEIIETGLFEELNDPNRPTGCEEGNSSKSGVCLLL
The conditions noted are these: at 0.1 µM.

In test [10] the target is T1, Rhodopsin kinase GRK7 (Homo sapiens). The conditions noted are these: at 1 µM.
In test [11] the target is Serine/threonine-protein kinase MRCK alpha (Homo sapiens) (UniProt Q5VT25). The conditions noted are these: at 0.1 µM.
For test [12] the target is unchanged. The conditions noted are these: at 1 µM.
In test [13] the target is Serine/threonine-protein kinase MRCK beta (Homo sapiens) (UniProt Q9Y5S2). The conditions noted are these: at 0.1 µM.
The target is the same in test [14]. The conditions noted are these: at 1 µM.
The target of test [15] is Ribosomal protein S6 kinase alpha-5 (Homo sapiens) (UniProt O75582). The conditions noted are these: at 0.1 µM.
The target is the same in test [16]. The conditions noted are these: at 1 µM.
The target of test [17] is Ribosomal protein S6 kinase alpha-4 (Homo sapiens) (UniProt O75676). The conditions noted are these: at 0.1 µM.
The target is the same in test [18]. The conditions noted are these: at 1 µM.
Test [19] deals with Ribosomal protein S6 kinase beta-1 (Homo sapiens) (UniProt P23443). The conditions noted are these: at 0.1 µM.
Test [20] has the same target. The conditions noted are these: at 1 µM.

Chain of Serine/threonine-protein kinase MRCK beta (Homo sapiens) (Q9Y5S2 whole entry): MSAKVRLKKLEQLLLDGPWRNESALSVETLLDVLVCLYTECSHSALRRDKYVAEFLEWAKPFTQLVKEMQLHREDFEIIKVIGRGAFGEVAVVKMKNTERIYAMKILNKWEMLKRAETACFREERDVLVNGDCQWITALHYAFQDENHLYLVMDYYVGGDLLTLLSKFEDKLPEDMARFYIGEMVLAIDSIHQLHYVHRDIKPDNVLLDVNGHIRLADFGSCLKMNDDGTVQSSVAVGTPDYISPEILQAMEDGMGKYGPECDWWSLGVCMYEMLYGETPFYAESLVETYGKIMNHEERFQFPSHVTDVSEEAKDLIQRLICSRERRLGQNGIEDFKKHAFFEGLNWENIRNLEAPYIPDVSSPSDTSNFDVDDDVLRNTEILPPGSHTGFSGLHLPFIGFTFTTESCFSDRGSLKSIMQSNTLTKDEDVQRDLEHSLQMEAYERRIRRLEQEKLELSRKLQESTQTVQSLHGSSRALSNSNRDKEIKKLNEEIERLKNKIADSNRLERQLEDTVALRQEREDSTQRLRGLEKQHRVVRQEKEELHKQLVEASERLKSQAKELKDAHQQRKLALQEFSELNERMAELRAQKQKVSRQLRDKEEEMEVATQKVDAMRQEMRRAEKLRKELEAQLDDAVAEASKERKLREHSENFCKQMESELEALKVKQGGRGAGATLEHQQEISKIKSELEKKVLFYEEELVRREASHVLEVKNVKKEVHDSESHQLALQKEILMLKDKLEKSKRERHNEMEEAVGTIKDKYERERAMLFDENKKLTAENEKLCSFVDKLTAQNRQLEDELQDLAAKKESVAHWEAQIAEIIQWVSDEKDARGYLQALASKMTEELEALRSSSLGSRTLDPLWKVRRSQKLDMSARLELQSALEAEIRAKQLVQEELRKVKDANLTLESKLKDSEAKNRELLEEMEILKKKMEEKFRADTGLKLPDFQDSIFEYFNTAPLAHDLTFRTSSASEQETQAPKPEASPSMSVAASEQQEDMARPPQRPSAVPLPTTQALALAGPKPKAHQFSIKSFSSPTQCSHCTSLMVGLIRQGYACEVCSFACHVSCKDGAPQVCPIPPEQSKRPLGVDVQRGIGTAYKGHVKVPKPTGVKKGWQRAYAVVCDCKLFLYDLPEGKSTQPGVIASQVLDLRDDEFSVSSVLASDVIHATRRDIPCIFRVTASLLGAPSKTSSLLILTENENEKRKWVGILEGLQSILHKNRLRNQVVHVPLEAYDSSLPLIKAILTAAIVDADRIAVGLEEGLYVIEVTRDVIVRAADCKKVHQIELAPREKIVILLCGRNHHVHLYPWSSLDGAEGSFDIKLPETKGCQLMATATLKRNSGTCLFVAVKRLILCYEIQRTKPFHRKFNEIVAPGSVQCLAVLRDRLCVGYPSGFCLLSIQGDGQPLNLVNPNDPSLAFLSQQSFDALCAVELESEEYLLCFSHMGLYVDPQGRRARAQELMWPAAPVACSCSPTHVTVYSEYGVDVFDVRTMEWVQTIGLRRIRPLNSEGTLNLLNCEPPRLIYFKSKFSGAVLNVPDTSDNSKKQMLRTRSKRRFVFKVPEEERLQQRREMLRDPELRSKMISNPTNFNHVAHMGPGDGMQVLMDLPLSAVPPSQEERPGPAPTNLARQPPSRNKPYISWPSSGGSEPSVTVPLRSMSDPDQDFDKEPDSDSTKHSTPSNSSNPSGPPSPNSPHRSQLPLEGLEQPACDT
Chain of Ribosomal protein S6 kinase alpha-5 (Homo sapiens) (O75582 whole entry, looked up): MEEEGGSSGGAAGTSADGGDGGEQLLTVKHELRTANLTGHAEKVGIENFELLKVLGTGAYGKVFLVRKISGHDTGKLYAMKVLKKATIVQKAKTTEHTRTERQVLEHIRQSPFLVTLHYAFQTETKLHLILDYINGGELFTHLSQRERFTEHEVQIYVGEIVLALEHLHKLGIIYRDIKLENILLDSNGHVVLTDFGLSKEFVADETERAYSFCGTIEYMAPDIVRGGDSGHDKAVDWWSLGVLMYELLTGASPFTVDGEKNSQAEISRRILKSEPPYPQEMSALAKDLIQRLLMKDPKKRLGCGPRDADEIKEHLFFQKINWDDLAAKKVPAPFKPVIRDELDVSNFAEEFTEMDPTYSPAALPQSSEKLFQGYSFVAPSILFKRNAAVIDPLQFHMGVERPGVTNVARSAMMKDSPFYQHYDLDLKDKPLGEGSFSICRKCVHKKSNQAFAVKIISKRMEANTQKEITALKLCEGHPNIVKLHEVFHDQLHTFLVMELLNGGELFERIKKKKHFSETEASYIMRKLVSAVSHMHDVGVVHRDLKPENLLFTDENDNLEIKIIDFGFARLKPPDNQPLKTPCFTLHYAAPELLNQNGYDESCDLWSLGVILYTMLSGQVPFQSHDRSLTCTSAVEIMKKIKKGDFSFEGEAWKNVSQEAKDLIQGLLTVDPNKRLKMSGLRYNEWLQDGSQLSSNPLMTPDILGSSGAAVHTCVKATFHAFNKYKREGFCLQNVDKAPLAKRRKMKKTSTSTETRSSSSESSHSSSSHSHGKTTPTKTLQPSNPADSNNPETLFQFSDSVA
Chain of Ribosomal protein S6 kinase beta-1 (Homo sapiens) (P23443 whole entry, looked up): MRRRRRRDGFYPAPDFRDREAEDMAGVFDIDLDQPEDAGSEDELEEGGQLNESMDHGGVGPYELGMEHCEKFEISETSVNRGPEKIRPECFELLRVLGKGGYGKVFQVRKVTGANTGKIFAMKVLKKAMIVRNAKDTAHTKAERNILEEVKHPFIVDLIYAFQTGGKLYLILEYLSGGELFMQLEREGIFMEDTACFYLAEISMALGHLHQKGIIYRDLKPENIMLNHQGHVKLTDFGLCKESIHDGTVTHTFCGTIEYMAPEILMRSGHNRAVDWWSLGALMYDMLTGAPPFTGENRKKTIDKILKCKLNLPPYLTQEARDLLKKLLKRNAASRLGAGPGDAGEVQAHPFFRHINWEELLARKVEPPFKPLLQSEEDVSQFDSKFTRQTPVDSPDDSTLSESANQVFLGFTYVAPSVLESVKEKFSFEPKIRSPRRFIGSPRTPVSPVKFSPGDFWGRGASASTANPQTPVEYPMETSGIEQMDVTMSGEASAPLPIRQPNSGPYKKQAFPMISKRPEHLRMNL
Chain of G protein-coupled receptor kinase 6 (Homo sapiens) (P43250 whole entry, looked up): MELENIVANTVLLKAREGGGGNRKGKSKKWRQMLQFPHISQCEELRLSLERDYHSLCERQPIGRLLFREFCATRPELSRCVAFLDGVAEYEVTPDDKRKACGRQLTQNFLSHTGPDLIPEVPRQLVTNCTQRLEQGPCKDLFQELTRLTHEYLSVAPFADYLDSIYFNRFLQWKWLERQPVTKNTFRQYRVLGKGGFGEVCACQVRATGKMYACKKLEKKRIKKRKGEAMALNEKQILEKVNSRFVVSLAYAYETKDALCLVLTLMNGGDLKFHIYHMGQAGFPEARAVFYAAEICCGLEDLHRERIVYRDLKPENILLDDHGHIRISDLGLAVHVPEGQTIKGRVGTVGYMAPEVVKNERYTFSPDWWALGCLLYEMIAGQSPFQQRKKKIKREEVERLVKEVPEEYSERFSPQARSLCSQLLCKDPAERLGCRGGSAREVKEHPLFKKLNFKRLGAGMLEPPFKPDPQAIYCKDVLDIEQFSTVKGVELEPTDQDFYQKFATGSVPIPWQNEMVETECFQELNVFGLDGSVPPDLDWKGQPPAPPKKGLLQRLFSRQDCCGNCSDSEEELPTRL
Chain of RAC-gamma serine/threonine-protein kinase (Homo sapiens) (Q9Y243 whole entry): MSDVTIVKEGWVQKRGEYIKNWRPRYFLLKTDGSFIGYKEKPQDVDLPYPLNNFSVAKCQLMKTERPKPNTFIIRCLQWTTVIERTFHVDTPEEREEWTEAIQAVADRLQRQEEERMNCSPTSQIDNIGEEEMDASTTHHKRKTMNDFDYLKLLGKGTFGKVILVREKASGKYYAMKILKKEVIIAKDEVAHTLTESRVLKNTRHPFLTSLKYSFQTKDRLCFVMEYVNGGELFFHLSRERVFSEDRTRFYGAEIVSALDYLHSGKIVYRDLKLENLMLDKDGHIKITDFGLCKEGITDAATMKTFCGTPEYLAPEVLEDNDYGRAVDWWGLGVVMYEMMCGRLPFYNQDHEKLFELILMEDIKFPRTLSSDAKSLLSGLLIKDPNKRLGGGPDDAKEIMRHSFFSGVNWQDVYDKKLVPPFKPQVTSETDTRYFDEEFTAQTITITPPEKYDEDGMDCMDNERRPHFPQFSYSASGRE
Chain of RAC-beta serine/threonine-protein kinase (Homo sapiens) (P31751 whole entry): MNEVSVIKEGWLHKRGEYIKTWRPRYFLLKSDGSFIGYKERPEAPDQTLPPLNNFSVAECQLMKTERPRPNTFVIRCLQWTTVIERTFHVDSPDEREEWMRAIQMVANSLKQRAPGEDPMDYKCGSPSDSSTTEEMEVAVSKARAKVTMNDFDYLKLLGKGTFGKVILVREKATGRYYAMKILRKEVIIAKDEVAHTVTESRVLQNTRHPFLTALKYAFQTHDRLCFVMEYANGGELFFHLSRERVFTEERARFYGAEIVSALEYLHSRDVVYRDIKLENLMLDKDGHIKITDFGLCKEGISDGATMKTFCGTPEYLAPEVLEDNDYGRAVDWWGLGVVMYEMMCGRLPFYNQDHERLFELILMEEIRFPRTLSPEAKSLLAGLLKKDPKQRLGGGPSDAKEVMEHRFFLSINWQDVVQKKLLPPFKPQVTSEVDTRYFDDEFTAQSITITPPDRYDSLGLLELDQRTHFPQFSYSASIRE
Chain of RAC-alpha serine/threonine-protein kinase (Homo sapiens) (P31749 whole entry): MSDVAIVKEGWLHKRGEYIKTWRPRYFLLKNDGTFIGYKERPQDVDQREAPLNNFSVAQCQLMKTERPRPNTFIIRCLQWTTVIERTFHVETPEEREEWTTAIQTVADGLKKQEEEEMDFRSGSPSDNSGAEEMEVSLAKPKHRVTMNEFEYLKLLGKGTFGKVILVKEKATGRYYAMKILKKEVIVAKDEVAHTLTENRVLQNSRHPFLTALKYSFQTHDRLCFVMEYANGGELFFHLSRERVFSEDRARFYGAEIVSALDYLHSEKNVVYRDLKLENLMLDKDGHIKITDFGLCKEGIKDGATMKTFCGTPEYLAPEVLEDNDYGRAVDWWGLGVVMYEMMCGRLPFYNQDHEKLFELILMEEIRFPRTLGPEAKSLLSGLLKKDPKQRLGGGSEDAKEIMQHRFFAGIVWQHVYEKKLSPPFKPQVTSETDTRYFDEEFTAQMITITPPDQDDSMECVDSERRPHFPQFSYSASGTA

On to `Fc1cccc(COc2ccc(Nc3ncnc4cc(-c5ccc[nH]5)sc34)cc2Cl)c1`, for which the inhibition is -3.51% in test [1]; -3.04% in test [2]; -2.34% in [3]; -1.49% in test [4]; -3.34% in [5]; -3.78% in test [6]. Further, the inhibition in [7] is 5%; in [8], 2.64%; in test [9], 1.96%; in [10], 13.6%; in [11] it was -0.43%; in test [12], -1.14%. In addition, the inhibition came out at 0.61% in [13]; 0.75% in [14]; 0.34% in test [15]; 0.11% in [16]; 3.11% in [17]; 4.08% in test [18]. The inhibition in test [19] was 0.99%; in test [20], 1.05%.
Regarding `CS(=O)(=O)CCNCc1ccc(-c2ccc3ncnc(Nc4ccc(OCc5cccc(F)c5)c(C(F)(F)F)c4)c3c2)o1`, the inhibition stood at 1.75% in test [1]; 0.54% in [2]; 2.87% in [3]; 0.73% in [4]; 2.73% in test [5]; 2.96% in test [6]. The inhibition is 9.26% in [7]; 5.4% in test [8]; 3.55% in test [9]; 8.92% in test [10]; -0.31% in test [11]; 1.73% in [12]. The inhibition was -0.15% in test [13]; 0.67% in test [14]; 9.28% in test [15]; 8.53% in test [16]; 2.67% in test [17]; 2.44% in test [18]. Moreover, the inhibition stood at 1.58% in test [19] and 2.22% in test [20].
With `COc1cccc(-n2ncc3c(N/N=C/c4cccc(F)c4)ncnc32)c1`, the inhibition in test [1] was -2.98%; in [2], -3.97%; in test [3] it was -2.03%; in test [4], -2.75%; in test [5], -1.82%; in [6] it was -1.99%. Moreover, the inhibition is 3.44% in test [7]; 0.12% in test [8]; 1.93% in [9]; 10.3% in test [10]; 0.1% in test [11]; -0.68% in test [12]. Also, the inhibition is 1.2% in test [13]; 0.38% in test [14]; 0.41% in test [15]; -0.25% in [16]; 2.4% in test [17]; 2.89% in test [18]. The values for the inhibition in [19] and in [20] were 0.65% and 2.01%, respectively.
Turning to `O=C1Nc2ccc(C(=O)c3ccco3)cc2C1=Cc1cc(Cl)c(O)c(Cl)c1`, the inhibition in test [1] was determined as 0.57%; in test [2], 1.08%; in test [3], 1.49%; in test [4], 0.98%; in test [5] it was 1.75%; in [6], 0.62%. The inhibition in test [7] is 29.7%; in test [8], 79.6%; in test [9], 30.6%; in [10], 54.8%; in test [11], -0.25%; in test [12] it was 1.33%. Further, the inhibition in [13] is -0.3%; in test [14], 1.6%; in test [15], 2.41%; in test [16], 5.05%; in test [17], 0.41%; in [18], 4.81%. In addition, the inhibition in test [19] amounted to 0.47%; in test [20] it was 3.14%.
`NC(=O)c1ccc(-c2nc(-c3ccccn3)c(-c3ccc4c(c3)OCO4)[nH]2)cc1`: the inhibition came to 0.43% in test [1]; 0.86% in [2]; 1.27% in test [3]; 1.16% in [4]; 0.75% in [5]; 0.48% in test [6]. For the same compound, the inhibition in test [7] came to 0.64%; in test [8] it was 5.54%; in [9] it was 1.63%; in test [10] it was 6.3%; in test [11] it was 0.14%; in test [12], 2.49%. Further, the inhibition amounted to 1.08% in test [13]; 0.59% in [14]; 1.5% in [15]; 1.56% in [16]; 2.14% in test [17]; 4.23% in test [18]. Besides, the values for the inhibition in test [19] and in [20] were 1.26% and 2.46%, respectively.
Turning to `COC(=O)Nc1nc2cc(Oc3ccc(NC(=O)Nc4cccc(C(=O)O)c4)cc3)ccc2[nH]1`, the inhibition in [1] was -2.71%; in test [2], -3.33%; in test [3] it was -3.47%; in test [4], -2.42%; in test [5] it was -1.3%; in [6], -3.6%. For the same compound, the inhibition in [7] is 2%; in test [8] it was -0.77%; in [9], 1.5%; in test [10], -3.21%; in test [11] it was 1.42%; in test [12], 1.5%. Moreover, the inhibition in test [13] was -0.52%; in [14], -1.21%; in test [15] it was -0.25%; in test [16], 1.28%; in test [17], 1.24%; in test [18], 2.84%. Moreover, the inhibition in test [19] came out at 0.88%; in test [20] it was 0.91%.
On to `NC(=O)c1cccc(Nc2nccc(Nc3cccc4[nH]ncc34)n2)c1`, for which the inhibition is -2.33% in [1]; 1.84% in [2]; -3.71% in test [3]; -1.08% in test [4]; -2.36% in test [5]; -1.13% in test [6]. Moreover, the inhibition in test [7] was -0.32%; in test [8], 2.35%; in test [9], -7.6%; in test [10] it was 5.88%; in test [11], -0.16%; in test [12] it was 2.18%. In addition, the inhibition is 0.71% in test [13]; 3.5% in test [14]; -3.36% in [15]; 2.78% in test [16]; -1.85% in [17]; 1.24% in test [18]. Besides, the values for the inhibition in [19] and in test [20] were -1.61% and 4.1%, respectively.

Usually inhibition stands for the drop in the measured response relative to a control, in per cent.

The values are drawn from ChEMBL document CHEMBL1961873, “Compounds: GSK PKIS; Assays: Nanosyn kinase panel” (2012).
